# PubChem BioAssay (NCATS)
# Records with an inconclusive call do not appear. A call without a number means that no potency is given here. Calls of active or inactive are those of the source. Unless noted, the call rests on the fitted dose curve; in most records, active means well fitted activation curve with a large enough effect; inconclusive means small, poorly fitted or top-dose-only effect; inactive means flat fitted curve, though single readings scatter.
# How the values were obtained:
# [1] = Confirmation and Secondary Assay for Modulators of Hemoglobin Beta Chain Splicing at IVS2 654 locus (AID 910);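 further: per-well total GFP intensity by laser scanning cytometry after 2-day treatment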
# In short: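 HeLa cells stably carrying EGFP interrupted by mutant beta-globin IVS2-654 intron (CMV-driven) were treated with compound for 2 days at 37C; corrected splicing was scored as total peak GFP intensity per well (488 nm excitation, 500-520 nm emission).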
# [2] = Confirmation and Secondary Assay for Modulators of Hemoglobin Beta Chain Splicing at IVS2 705 locus (AID 930);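 further: HeLa cells stably expressing the EGFP-705 splicing reporter; GFP fluorescence per well restored by corrected splicing of the IVS2-705 intron in EGFP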
# In short: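 Splice-correction reporter: EGFP cDNA split by beta-globin intron 2 bearing the 705 mutation, stably in HeLa. Compound incubation 2 days, 37C; fluorescent objects 5-250 µm summed per well.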
# [3] = qHTS profiling of the MIPE4 collection as inhibitors of Plasmodium falciparum (3D7) proliferation (AID 743344; call rule not given here); settings: P. falciparum 3D7 in erythrocytes, SYBR Green DNA fluorescence, 72 h; at 9.64 µM (top of the series)
# In short: (§1)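 Erythrocytes infected with P. falciparum (0.3% parasitemia, 2.5% hematocrit) incubated with compounds 72 h at 37 C, 5% CO2. Lysis with saponin/Triton buffer containing SYBR Green I, overnight at room temperature in the dark; DNA fluorescence (485/535 nm) normalised to 0.29 uM artemisinin and DMSO.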
# [4] = qHTS profiling of the MIPE4 collection as inhibitors of Plasmodium falciparum (DD2) proliferation (AID 743345; call rule not given here); settings: P. falciparum Dd2 in erythrocytes, SYBR Green DNA, 72 h; at 9.64 µM (top of the series)
# In short: as §1
# [5] = qHTS profiling of the MIPE4 collection as inhibitors of Plasmodium falciparum (DD2) proliferation (Rep 2) (AID 743346; call rule not given here); settings: P. falciparum Dd2 in erythrocytes, SYBR Green DNA, 72 h; at 9.64 µM (top of the series)
# In short: as §1
# [6] = qHTS profiling of the MIPE4 collection as inhibitors of Plasmodium falciparum (HB3) proliferation (AID 743347; call rule not given here); settings: P. falciparum HB3 in erythrocytes, SYBR Green DNA, 72 h; at 9.64 µM (top of the series)
# In short: as §1
# [7] = qHTS Assay for Identification of Small Molecule Agonists for Hypoxia Response Element Signaling Pathway (AID 914; active means well fitted activation curve with a large enough effect in the signal ratio, with a control signal flat, not every such curve was filed as active; the % refers to the signal ratio); settings: ME-180 (cervical carcinoma) HRE-bla reporter, beta-lactamase ratio, CoCl2, 17 h; activation: stronger effect = higher value
# In short: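 Cells were plated overnight, pin-dosed with compound in a titration series, co-stimulated with EC50 CoCl2 and incubated 17 hours at 37 degrees Celsius. CCF4 substrate was then loaded, and AC50 values came from the 460nm/530nm ratio.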
compound,measurement,setting,value
Cc1noc(C)c1-c1nc(Nc2ccncc2)c2ccccc2n1,Potency,[1],inactive
same,Potency,[2],inactive
CC(C)(N=NC(C)(C)C(=N)N)C(=N)N,Potency,[1],inactive
same,Potency,[2],inactive
N#Cc1cccc(-c2cncnc2-n2ccnc2)c1,Potency,[1],inactive
same,Potency,[2],inactive
CO[C@H]1C=CO[C@]2(C)Oc3c(C)c(O)c4c(O)c(c5c(c4c3C2=O)NC2(CCN(CC(C)C)CC2)N=5)=NC(=O)C(C)=CC=C[C@@H](C)[C@@H](O)[C@@H](C)[C@@H](O)[C@@H](C)[C@@H](OC(C)=O)[C@@H]1C,"parasite growth, % of DMSO control",[3],68.3%
same,"parasite growth remaining, % of DMSO control (lower = more inhibition)",[4],68.3%
same,"parasite growth, % of control (lower = inhibition)",[5],36%
same,"growth, % of control",[6],93.1%
COc1ccc([C@@H]2CC(=O)c3c(O)cc(O[C@H]4O[C@@H](CO[C@H]5O[C@@H](C)[C@@H](O)[C@@H](O)[C@@H]5O)[C@@H](O)[C@@H](O)[C@@H]4O)cc3O2)cc1O,activation,[7],-3.87% (inactive)
CN(C)c1ccc(-c2nccc(NCc3ccccc3)n2)cc1,Potency,[1],inactive
same,Potency,[2],inactive
CC(=O)N[C@H](CS)C(=O)O,Potency,[1],inactive
same,Potency,[2],inactive
C[C@@H]1Cc2ccccc2N1NC(=O)c1ccc(Cl)c(S(N)=O)c1 (stereo partly specified),activation,[7],7.68% (inactive)
